Assay outcomes (PubChem BioAssay)
The list is a sample of the results.
aSyn UTR act – Activators via SNCA 5'UTR binding, MLPCN | activity score, % (tested at 7.5 µM), hits read low | AID 1814 | alpha-synuclein 5'UTR reporter, activators screen | 300,000 tested, 7.1% active; in the data active = activity score below about -60%
Numbers without * were called inactive; + = active, no number.

SMILES	aSyn UTR act
COc1ccc(NC(=O)c2ccc3c(c2)OCO3)cc1[N+](=O)[O-]	-192*
CC(O)CN=c1cc(-c2ccccc2)oc2ccc(Cl)cc12 (stereo unspecified)	-239*
Cc1cc(C)c2c(N)c(C(=O)N/N=C/c3cccs3)sc2n1	-140*
COC(=O)c1cnn(-c2cc(Oc3ccccc3)ncn2)c1N	-127*
Cc1cccc(N(C)S(=O)(=O)c2ccc(-c3cnc(C4CC4)o3)cc2)c1	97
CCOc1cc(C2NN=C(c3ccccc3)S2)ccc1OCc1ccccc1Cl (stereo unspecified)	-132*
O=C(NCc1cccs1)C(=O)c1c[nH]c2ccccc12	-123*
CSc1ccccc1-c1nnc(-c2ccc(C)cc2)o1	-106*
CC(=Nc1ccccc1O)c1sc2ccccc2c1O	-93*
Nc1ccc2nc(SCC(=O)Nc3ccc(N4CCOCC4)c(Cl)c3)sc2c1	-174*
COc1ccc2c(c1)CC/C(=C\Nc1ccc3c(c1)OCO3)C2=O	-197*
Cc1cc(C)n(-c2ccc(C(=O)Nc3nc4ccccc4s3)cc2)n1	-97*
Cc1nc2cc3nc(C)sc3cc2s1	-80*
C/C(=N\NC(=O)c1c([N+](=O)[O-])c(C)nn1C)c1ccc(NC(=O)c2ccc(C)o2)cc1	-104*
COc1ccc(NC(=S)NC(=O)/C=C/c2ccco2)cc1	-91*
CC(=O)Nc1ccccc1OCC(=O)c1cc(C)n(Cc2cccs2)c1C	-150*
CC(=O)Nc1ccc(Nc2nc(-c3cc4ccccc4oc3=O)cs2)cc1	-449*
O=C1S/C(=C\c2ccc(N3CCOCC3)o2)C(=O)N1c1ccccc1	-96*
C(#Cc1ccc2c(c1)COc1c3ccccc3nn1-2)c1ccccc1	-208*
CC1(C)Cc2c(sc3nc(N/N=C/c4ccccc4)[nH]c(=O)c23)CO1	-78*
O=C(/C=C/c1ccccc1)Nc1scc(-c2ccccc2)c1C(=O)O	-84*
CCOC(=O)c1c(C)oc2c1c(C(c1cccnc1)N1CCCCC1)c(O)c1ccccc12 (stereo unspecified)	-146*
COc1ccc(/C=N/Nc2nc(Nc3ccccc3)nc(N3CCCCC3)n2)cc1OC	-111*
Cc1ccc(C2Nc3ccc4ccccc4c3C3=C2C(=O)CC(C)(C)C3)o1 (stereo unspecified)	-73*
Cc1ccc(S(=O)(=O)n2nc(-c3ccco3)nc2SCc2ccccc2)cc1	-74*
SMILES	aSyn UTR act
Cc1ccc(NC(=O)C2CCCN(c3ncccn3)C2)cc1C (stereo unspecified)	-125*
Cn1c(C(=O)Nc2ccccc2)cc2sccc21	-172*
O=C(NCC1CCCO1)c1ccc(N2CCCCC2)nc1 (stereo unspecified)	-83*
CC(=O)c1ccc(OCc2cc(=O)n3ccsc3n2)cc1	-95*
COc1nc(Nc2nc3ccccc3c(=O)[nH]2)nc2ccc(C)cc12	90
CCOCC(=O)Nc1cccc(-c2nc3cccnc3s2)c1C	-63*
CCOc1ccc2nc(SCc3cccc(C)c3)nc(C)c2c1	-129*
Nc1ccccc1-c1nnc(-c2ccc(-c3ccccc3)cc2)o1	-192*
O=C(NC1=NCCS1)c1ccc(Cl)c(Cl)c1	-101*
O=C(Nc1ccc2c(c1)OCO2)N1CCC(CO)(CC2CCCCO2)CC1 (stereo unspecified)	-91*
CCOC(=O)c1cc(-c2ccc(N)cc2)sc1N	-76*
CCc1ccc(OCC(=O)O/N=C(\N)c2ccccn2)cc1	-91*
O=C(Oc1ccc(F)cc1C(=O)/C=C/c1cccs1)c1cccc([N+](=O)[O-])c1	-87*
COc1ccc(C(=O)CC(=O)c2ccc(OC)cc2)cc1	-71*
CCOC(=O)c1cc(C(=O)Nc2ccccc2F)nn1C	-159*
Cn1c(-c2nnn(-c3ccc(F)cc3)n2)cc2ccccc21	-156*
Cc1ccsc1/C=N/NC(=O)c1cc(-c2ccncc2)nc2ccccc12	67
O=C(COn1nnc2ccccc21)NCC1CCCCC1	-78*
O=C(Nc1cccc(C(F)(F)F)c1)Nc1ccc(N2CCCC2)c(S(=O)(=O)Nc2ccccc2Cl)c1	93
CCCCN(C)C(=O)c1cc2cc3cc(OC)ccc3nc2o1	-121*
COc1cccc(C(=O)Nc2ccccc2)c1	-122*
CCOc1ccc(NC(=S)Nc2cc(OC)c(Cl)cc2OC)cc1	-90*
C=CCN1C(=O)c2cccc3c(N4CCCCC4)ccc(c23)C1=O	-66*
O=C(Cc1ccccc1)Nc1nc(-c2cccs2)cs1	-136*
Cc1ccc(-c2cn(-c3ccccc3)c(SCC(N)=O)n2)cc1C	-67*
SMILES	aSyn UTR act
O=C(O)CCC(=O)Nc1sc2c(c1C(=O)Nc1ccccc1)CCCCC2	-78*
O=C(Nc1ccc2c(c1)OCCO2)c1ccccc1	-98*
CC1CCCN(C(=O)CSc2cnc3ccccc3n2)C1 (stereo unspecified)	-154*
O=C(O)c1ccc2cc(-c3ccccc3)[nH]c2c1	66
Cc1nc2ccc(NC(=O)Cc3cccs3)cc2s1	-148*
COC(=O)c1c(NC(=O)c2ccc(OC(C)C)cc2)sc2c1CC(C)(C)NC2(C)C	103
O=C(Nc1ccccc1)c1ccc(-c2ccc(Br)cc2)o1	-93*
COc1ccc2c(C(=O)CN3CCSCC3)c[nH]c2c1	-63*
O=C(CSc1nnc(NC(=O)c2ccccc2F)s1)NCC1CCCO1 (stereo unspecified)	-72*
Cc1cc(C(=O)Nc2ccc3c(c2)OCO3)cs1	-233*
Cc1ccc(-c2cn3cccnc3n2)cc1	-119*
COc1ccc(/C=C/C(=O)Oc2cccc(/C=N/NC(=O)c3cccc(F)c3)c2)cc1	-151*
c1ccc(-c2nnc(SCc3cn4ccsc4n3)o2)cc1	-75*
S=C(N/N=C/c1ccc(Br)cc1)N1CCCCC1	-195*
Cc1[nH]c2ccccc2c1/C=C/c1nc2ccccc2c(=O)[nH]1	-98*
COc1ccc(C2C(O)C(c3c[nH]c4ccccc34)=NN2C(=O)CCl)cc1 (stereo unspecified)	108
OC(c1cc(-c2ccc(Cl)cc2)nc2ccccc12)C1CCCCN1 (stereo unspecified)	96
Cc1ccc2nc(N(CCN3CCOCC3)C(=O)CCS(=O)(=O)c3ccccc3)sc2c1	-93*
CC(C)(C)c1csc(CS(=O)(=O)c2ccccn2)n1	-63*
O=C(N/N=C/c1ccc(-c2cccc([N+](=O)[O-])c2)o1)c1cccs1	-118*
Cc1ccc(NC(=O)c2ccc(CN3CCc4ccccc4C3)cc2)cc1	-101*
O=[N+]([O-])c1ccc(O)c(C=Nc2ccc3c(c2)OCO3)c1	-86*
CN(C)S(=O)(=O)c1cccc(NC(=O)c2cc3ccccc3o2)c1	-122*
Nc1nc(CSc2ccccn2)nc(Nc2ccccc2)n1	-85*
O=C(Oc1c(CN2CCOCC2)cc(Cl)c2cccnc12)c1ccccc1F	106
SMILES	aSyn UTR act
Cc1occc1C(=O)Nc1ccc(OCc2ccccc2)cc1	-147*
CC(=O)c1c(C)[nH]c(C(=O)Nc2ccc(Cl)cc2)c1C	-195*
O=C(CSc1nnc(-c2ccc(F)cc2)o1)N1CCCCC1	-88*
CC(CCc1ccccc1)NC(=O)C(=O)Nc1ccccc1 (stereo unspecified)	-149*
O=C(Nc1ccc(Br)cn1)c1ccc2ccccc2c1	-83*
COc1cccc(CNc2cnc3ccccc3c2)c1O	-219*
